# Compound activity deposited in PubChem by National Center for Advancing Translational Sciences (NCATS).
# Most compounds without a hit are left out; they make up all but 3.1% or so of the library.
# TexasRed fluor: Total Fluorescence Counterscreen for Inhibitors of the Interaction of Thyroid Hormone Receptor and Steroid Receptor Coregulator 2; TRb/SRC2 Texas Red total fluorescence interference; Potency, µM (highest dose often 106 µM), inactives show top-dose fluorescence change, negative = quenching; hit rate 0.29% among 280,000; AID 1479, 2009; active = well fitted curve in either direction with a large enough effect; inconclusive = small, poorly fitted or top-dose-only effect
#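 Flags fluorescent or light-absorbing compounds by total fluorescence, S + 2P, at 555 nm excitation and 632 nm emission. Mixture: 20 nM Texas Red SRC2 peptide, 0.6 uM human TRb LBD, 1 uM T3, 5% DMSO; compound exposure 5 h at ambient temperature.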
# TRb SRC2 PPI: qHTS for Inhibitors of the Interaction of Thyroid Hormone Receptor and Steroid Receptor Coregulator 2; Thyroid hormone receptor beta (Homo sapiens), P10828; TRbeta-SRC2 peptide binding, fluorescence polarization; receptor liganded with 1 µM T3; Potency, µM (top dose mostly 106 µM), inactives show at the top dose activity change, negative = inhibition, actives largely listed as inhibitors; hit rate 0.065% among 280,000; AID 1469, 2008;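 note: plate controls were bound peptide for no effect and peptide without receptor for full effect; nearly all actives have a fitted effect of over 50% in size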
#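 Compounds were added to 0.6 uM TRb ligand-binding domain and 20 nM Texas Red-labeled SRC2 peptide in Tris buffer containing 1 uM T3, incubated 5 hr at ambient temperature, then read by fluorescence polarization.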
# Tau fluor cs: Counterscreen qHTS for Inhibitors of Tau Fibril Formation, Fluorescence Polarization; tau K18 P301L Alexa594 fluorescence, heparin fibrillization; Potency, µM (highest dose often 57.7 µM), inactives show at the top dose activity change, negative = decrease; hit rate 0.93% among 280,000; AID 1463, 2008; note: nearly all actives have a fitted effect of over 55% in size
#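 Human K18 P301L tau (15 uM unlabeled plus 0.24 uM Alexa 594-labeled, final) in 100 mM sodium acetate pH 7 was mixed with compound and 20 uM heparin and incubated 6 hr at 37 C.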
# Tau fibril ThT: qHTS for Inhibitors of Tau Fibril Formation, Thioflavin T Binding; Microtubule-associated protein tau (Homo sapiens), P10636; recombinant tau K18 P301L (four-repeat tau fragment), heparin-induced fibrillization, ThT fluorescence; Potency, µM (doses to about 57.4 µM), without a hit: at the top dose activity, negative = inhibition, most hits filed as inhibitors; hit rate 2.1% among 270,000; note: nearly all actives have a fitted effect of over 55% in size
# Target sequence (P10636 561-689 P618L limits assumed): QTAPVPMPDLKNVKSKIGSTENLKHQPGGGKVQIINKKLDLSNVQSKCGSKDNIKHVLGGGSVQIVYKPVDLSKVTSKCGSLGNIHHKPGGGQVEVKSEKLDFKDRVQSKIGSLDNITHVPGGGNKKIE
#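 In this qHTS, human K18 P301L tau is incubated with compound and heparin for 6 hr at 37 C, and Thioflavin T fluorescence then reports fibril load.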
# Tau FP inhib: qHTS for Inhibitors of Tau Fibril Formation, Fluorescence Polarization. Potency, µM (doses to about 57.7 µM), for inactives: at the top dose activity, negative = inhibition, usual class: inhibitors. K18 P301L tau heparin fibrillization, Alexa594 FP, 6 h. Microtubule-associated protein tau (Homo sapiens), P10636. hit rate 0.39% among 280,000; note: nearly all actives have a fitted effect of over 55% in size
#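 Steps: dispense K18 P301L tau (15 uM plus 0.24 uM Alexa 594 tracer, final) in pH 7 sodium acetate; add compound; add heparin (20 uM final); incubate 6 hr, 37 C; add ThT (30 uM final); after 1 hr ambient, read FP.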
# * = called active by the depositor; ? = inconclusive; nt = no result shown; ! = not active in a repeat; [ ] = dose if it differs, or a comment. Unless noted, calls come from the whole dose curve; as a rule, active = well fitted curve in the direction sought with a large enough effect; inconclusive = small, poorly fitted or top-dose-only effect, or another doubt; inactive = no such curve, though single readings can be large; an effect the other way counts as inactive or inconclusive. Unless noted, % is set by controls: 0 for no effect and ±100 for the full control effect; potency is the fitted concentration of half-maximal effect.
SMILES,TexasRed fluor,TRb SRC2 PPI,Tau fluor cs,Tau fibril ThT,Tau FP inhib
COc1cccc(NC(=O)Nc2cccc(C(=O)O)c2)c1,2%,-3%,-4%,-10%,6%
CNc1ccc(-c2nc3ccccc3s2)cc1,-2%,0%,nt,nt,nt
COc1ccc(-c2cc3nc(C)c(CCC(=O)N4CCN(c5ccccc5F)CC4)c(C)n3n2)c(OC)c1,-6%,-3%,-12%,-15%,8%
CCC(C)(C)n1nnnc1CN(Cc1cc2cc(OC)ccc2[nH]c1=O)C1CCCC1,-3%,3%,-16%,?,1%
CC/C=C\C/C=C\C/C=C\C/C=C\C/C=C\C/C=C\CCC(=O)O,-5%,5%,-1%,16µM*!,?
Cc1ccc(C(C[N+](=O)[O-])c2c(-c3ccccc3O)[nH][nH]c2=O)cc1 (stereo unspecified),-2%,-4%,-22%,18µM*,?
CC(=O)Nc1ccc(Nc2ncnc(N)c2[N+](=O)[O-])cc1,1%,5%,11%,-9%,-2%
Oc1cccc2c(NC(=S)Nc3ccc(SC(F)F)cc3)cccc12,-1%,6%,11µM*[quencher],10µM*,?
CCOC(=O)c1ccc(N2CC3=C(C2=O)C(c2ccc(OC)cc2)NC(=O)N3C)cc1 (stereo unspecified),-2%,5%,-3%,1%,1%
Cc1ccc(OCCNc2cc(N3CCN(CCO)CC3)ccc2[N+](=O)[O-])cc1C,-2%,6%,?,16µM*,-8%
CC[C@@H](C(=O)[C@@H](C)[C@@H](O)[C@H](C)CCc1ccc(C)c(O)c1C(=O)O)C1O[C@](CC)(C2CC[C@](O)(CC)[C@H](C)O2)C[C@@H]1C (stereo partly specified),2%,9%,nt,nt,nt
C=Cc1c(C)c2cc3[nH]c(cc4nc(cc5nc(cc1[nH]2)C(C)=C5CCC(=O)O)C(CCC(=O)O)=C4C)c(C)c3C=C,16µM*[fluorescent],18µM*,16µM*[quencher],16µM*,25µM*
COc1ccc(N2CSC3=C(C#N)C(c4cc(OC)ccc4OC)CC(=O)N3C2)c(OC)c1 (stereo unspecified),1%,-5%,?,13µM*,28µM*
CCOc1ccccc1CNC(=O)c1ccc2nc(Cc3ccc(OC)cc3)oc2c1,-9%,4%,-17%,-14%,-2%
COc1cccc(Nc2nc(-c3sc(N)nc3C)cs2)c1,1%,8%,14µM*[quencher],11µM*,-6%
O=[N+]([O-])c1cc(/C=N\Nc2nccs2)ccc1O,25µM*[quencher],?,14µM*[quencher],13µM*,?
Cc1cccc(-c2nc(SCC(=O)Nc3ccc4c(c3)OCO4)c(-c3ccccc3)[nH]2)c1,-2%,11%,6.3µM*[quencher],?,?
Cc1ccc2cccc(Oc3ccc([N+](=O)[O-])cc3[N+](=O)[O-])c2n1,-2%,0%,-21%,-10%,0%
CCOC(=O)c1c(NC(=O)CCCOc2ccc(C)cc2)sc2c1CCC(C)C2 (stereo unspecified),4%,-3%,?,?,-7%
O=c1oc(-c2ccc([N+](=O)[O-])cc2)nc2ccc(O)cc12,-6%,2%,?,13µM*,-6%
C/C(=N\NC(=O)CC#N)c1cc2ccccc2oc1=O,-3%,9%,-7%,-3%,-5%
CCn1c(C)nc2cc(C(=O)N/N=C/c3ccc(O)c(O)c3O)ccc21,?,-6%,?,3.2µM*,7.9µM*
COc1ccc(/C=C(\C#N)c2nc3ccccc3n2C)c(OC)c1,-26%,-2%,?,14µM*,7%
